This note sets out measurements from PubChem BioAssay (EPA / NIEHS).

Results filed as inconclusive are left out. Active and inactive are the calls of the source. How the source made its calls, unless noted: active means hit-call score of the fitted dose curve at least 0.9, where 1 is the maximum; inactive means score below 0.9.

Experiment [1] addresses Myc proto-oncogene protein (Homo sapiens) (UniProt P01106). Put plainly: ATG_Myc_CIS: Attagene CIS-FACTORIAL HepG2 Assay for human Myelocytomatosis (Myc) Proto-Oncogene Transcription Factor (AID 2282990). The conditions noted are these: HepG2, Attagene cis-reporter transcription factor activity; actives raise or lower the signal. The essentials:
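Read-out: fluorescent reporter mRNA fragments resolved by capillary electrophoresis after RT-PCR. Human HepG2 liver cells carried transfected cis-element reporter units and were dosed for 24 h. Gain or loss of signal fitted relative to DMSO baseline.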

Experiment [2] can be described thus: ATG_NF_kB_CIS: Attagene CIS-FACTORIAL HepG2 Assay for human Nuclear Factor Kappa B (NF-kB) (AID 2282991). The conditions noted are these: HepG2 Attagene cis-factorial NF-kB reporter mRNA; actives raise or lower the signal. The essentials:
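Endogenous transcription factor activity in HepG2 was captured via cis-regulated reporter constructs; after 24 h dosing, reporter mRNA was reverse-transcribed, amplified, fluorescently labelled and sized by capillary electrophoresis, with activity fitted bidirectionally relative to DMSO.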

Experiment [3] in a line: ATG_NRF2_ARE_CIS: Attagene CIS-FACTORIAL HepG2 Assay for human Nuclear Factor Erythroid 2 Related Factor 2 (NFR2) response to Antioxidant Response Elements (ARE) (AID 2282992).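 On AC50: reporter mRNA level measured by RT-PCR and capillary electrophoresis fluorescence.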 The following applies: HepG2 Attagene ARE/NRF2 reporter, transcription factor activity; actives raise or lower the signal. The essentials:
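Fluorescence intensity of reporter-specific cDNA fragments, separated by capillary electrophoresis, reflects mRNA induction in transfected HepG2 cells at 24 h. Activity is fitted bidirectionally, DMSO serving as baseline.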

Experiment [4] in a line: ATG_Oct_MLP_CIS: Attagene CIS-FACTORIAL HepG2 Assay for human Octamer-Binding Transcription Factor (Oct) (AID 2282993). The following applies: HepG2 Attagene cis-factorial Oct reporter, mRNA; actives raise or lower the signal. The essentials: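 Read-out: reporter mRNA via RT-PCR plus capillary electrophoresis of 6-FAM-labelled fragments. Transiently transfected HepG2, 24 h exposure, endogenous TF activity on cis elements. Gain or loss of signal fitted relative to DMSO.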

The target of experiment [5] is Cellular tumor antigen p53 (Homo sapiens) (UniProt P04637). The experiment in a line: ATG_p53_CIS: Attagene CIS-FACTORIAL HepG2 Assay for human p53 Transcription Factor (AID 2282994). The following applies: HepG2 p53 cis-element reporter, Attagene mRNA; actives raise or lower the signal. The essentials:
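Transiently transfected HepG2 (multiple cis reporter transcription units); exposure 24 h; reporter RNA via RT-PCR, 6-FAM extension, 2 h HpaI digest at 37 C, CE detection; DMSO baseline.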

Experiment [6] is described as follows: BSK_3C_TissueFactor: BioMAP Diversity Plus: 3C Assay for Tissue Factor Biomarker Activity (AID 2282997). The following applies: BioMAP 3C HUVEC, tissue factor biomarker readout; actives raise or lower the signal. The essentials: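 Cells used were primary human umbilical vein endothelial cells. They were dosed with chemical, and after 24 h Tissue Factor was quantified by ELISA. Curves were fitted bidirectionally with DMSO as baseline.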

Experiment [7] is described as follows: BSK_3C_uPAR: BioMAP Diversity Plus: 3C Assay for Urokinase-type plasminogen activator receptor (uPAR) Biomarker Activity (AID 2282998). The following applies: BioMAP 3C HUVEC, uPAR biomarker ELISA; actives raise or lower the signal. The essentials:
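HUVEC primary cells; 24 h post-dose; uPAR by ELISA; gain or loss of signal fitted bidirectionally vs DMSO baseline.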
Background: An ELISA detects its analyte on a solid surface through an enzyme-linked reagent.

Experiment [8] can be described thus: BSK_3C_Proliferation: Cell Proliferation Assessment in the BioMAP Diversity Plus: 3C Assay (AID 2283006).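 On AC50: potency may reflect either rise or fall in cell number versus DMSO.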 The conditions noted are these: primary human endothelial cells (HUVEC). The essentials: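 Cells (human umbilical vein endothelial, sub-confluent) receive test chemical; after 48 h they are fixed in 10% trichloroacetic acid, stained with 0.1% SRB and read at 560 nm. Activity is referenced to DMSO, fitting increases and decreases.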

The target of experiment [9] is Nuclear receptor subfamily 1 group I member 2 (Homo sapiens) (UniProt O75469). Put plainly: ATG_PXR_TRANS: Attagene TRANS-FACTORIAL HepG2 Assay for human Pregnane X Receptor (PXR) (AID 2283008; active means hit-call score of the fitted dose curve at least 0.9, where 1 is the maximum). The essentials: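 Transient HepG2 transfectants carrying multiplexed reporter transcription units; PXR activity read through a Gal4 chimera. 24 h exposure. RT-PCR/CE fluorescence; upward curve fit referenced to DMSO.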

Experiment [10] concerns the target human Retinoic Acid Receptor gamma (RARg), RARG (gene 5916) (UniProt P13631). The experiment in a line: ATG_RARg_TRANS: Attagene TRANS-FACTORIAL HepG2 Assay for human Retinoic Acid Receptor gamma (RARg) (AID 2283009; active means hit-call score of the fitted dose curve at least 0.9, where 1 is the maximum). The essentials: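 TRANS format measured activity of exogenous NR-GAL4 fusion (RARg) in transfected HepG2 liver cells after 24 h dosing. Induced reporter RNA was detected by RT-PCR/capillary electrophoresis fluorescence, analysed in the positive direction against DMSO.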

Experiment [11] can be described thus: BSK_3C_VCAM1: BioMAP Diversity Plus: 3C Assay for Vascular cell adhesion molecule 1 (VCAM1) Biomarker Activity (AID 2282999). The conditions noted are these: BioMAP 3C HUVEC, VCAM1 ELISA, cytokine-stimulated; actives raise or lower the signal. The essentials:
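HUVEC primary cells, 24 h compound exposure; VCAM-1 by ELISA; gain/loss of signal fitted bidirectionally vs DMSO baseline.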

Experiment [12] has as its target human Peroxisome Proliferator-activated Receptor delta (PPARd), PPARD (gene 5467) (UniProt Q03181). Put plainly: ATG_PPARd_TRANS: Attagene TRANS-FACTORIAL HepG2 Assay for human Peroxisome Proliferator-activated Receptor delta (PPARd) (AID 2283002; active means hit-call score of the fitted dose curve at least 0.9, where 1 is the maximum). The essentials: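 Read-out: reporter mRNA induction, quantified by fluorescent RT-PCR products resolved by capillary electrophoresis. Human HepG2 liver cells carried transiently transfected Gal4-UAS reporter constructs with chimeric NR-Gal4 fusions. Cells were dosed for 24 h; DMSO served as baseline.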

In experiment [13] the target is Peroxisome proliferator-activated receptor gamma (Homo sapiens) (UniProt P37231). Put plainly: ATG_PPARg_TRANS: Attagene TRANS-FACTORIAL HepG2 Assay for human Peroxisome Proliferator-activated Receptor-gamma (PPARg) (AID 2283007; active means hit-call score of the fitted dose curve at least 0.9, where 1 is the maximum). The essentials:
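A TRANS-format multiplexed reporter assay measures activity of an exogenous chimeric NR-Gal4 protein in HepG2 cells. After 24 h of chemical exposure, reporter transcripts are amplified, fluorescently labelled and sized by capillary electrophoresis, with gain of signal scored against DMSO.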

Experiment [14] deals with human RAR-related Orphan Receptor beta (RORb), RORB (gene 6096) (UniProt Q92753). Put plainly: ATG_RORb_TRANS: Attagene TRANS-FACTORIAL HepG2 Assay for human RAR-related Orphan Receptor beta (RORb) (AID 2283010; active means hit-call score of the fitted dose curve at least 0.9, where 1 is the maximum). The essentials:
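Transfect HepG2 with multiple GAL4-UAS reporter transcription units; dose chemicals for 24 h; isolate RNA, reverse-transcribe and PCR-amplify reporter sequences; label, digest and resolve fragments by capillary electrophoresis; fit increases relative to DMSO.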

The target of experiment [15] is human RAR-related Orphan Receptor gamma (RORg), RORC (gene 6097) (UniProt P51449). The experiment in a line: ATG_RORg_TRANS: Attagene TRANS-FACTORIAL HepG2 Assay for human RAR-related Orphan Receptor gamma (RORg) (AID 2283011; active means hit-call score of the fitted dose curve at least 0.9, where 1 is the maximum). The essentials:
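Activity is scored as increase in GAL4-UAS reporter mRNA over DMSO, detected by fluorescent RT-PCR and capillary electrophoresis in HepG2 cells transiently expressing a RORg-Gal4 chimera, 24 h after dosing.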

The nature of experiment [16]: BSK_4H_Eotaxin3: BioMAP Diversity Plus: 4H Assay for Eotaxin 3 Biomarker Activity (AID 2283000).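 Further: CCL26 protein level quantified by ELISA in parallel with SRB cytotoxicity check.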 The conditions noted are these: primary human endothelial cells (HUVEC); actives raise or lower the signal. The essentials: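 Endothelial primary cells (human umbilical vein) exposed to compound for 24 h. ELISA detection of Eotaxin-3.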
Read-out in experiment [17]: Intercellular Adhesion Molecule 1 (ICAM1), ICAM1 (gene 3383)
The experiment in a line: BSK_3C_ICAM1: BioMAP Diversity Plus: 3C Assay for Intercellular Adhesion Molecule 1 (ICAM1) Biomarker Activity (AID 2283003). The following applies: primary human endothelial cells (HUVEC); actives raise or lower the signal. The essentials:
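Chemicals are dosed onto primary human umbilical vein endothelium (3C system). After 24 h, ICAM-1 is measured by ELISA, and responses are fitted bidirectionally relative to DMSO.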

human RAR-related Orphan Receptor beta (RORb), RORB (gene 6096), sequence (Q92753 whole entry, looked up, the tested form may be a part): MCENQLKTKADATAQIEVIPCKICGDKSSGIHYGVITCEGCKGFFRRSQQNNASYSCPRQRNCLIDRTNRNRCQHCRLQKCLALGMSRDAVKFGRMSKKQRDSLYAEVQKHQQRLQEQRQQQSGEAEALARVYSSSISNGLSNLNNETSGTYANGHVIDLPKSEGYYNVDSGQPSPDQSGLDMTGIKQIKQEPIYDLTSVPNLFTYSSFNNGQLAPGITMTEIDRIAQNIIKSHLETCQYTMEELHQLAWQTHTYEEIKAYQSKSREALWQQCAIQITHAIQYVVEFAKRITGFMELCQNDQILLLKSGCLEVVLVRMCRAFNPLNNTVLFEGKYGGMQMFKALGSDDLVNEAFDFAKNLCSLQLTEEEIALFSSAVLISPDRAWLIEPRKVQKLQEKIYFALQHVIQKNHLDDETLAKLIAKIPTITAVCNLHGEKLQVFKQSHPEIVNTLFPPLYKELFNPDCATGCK
Myc proto-oncogene protein (Homo sapiens), sequence (P01106 whole entry, looked up, the tested form may be a part): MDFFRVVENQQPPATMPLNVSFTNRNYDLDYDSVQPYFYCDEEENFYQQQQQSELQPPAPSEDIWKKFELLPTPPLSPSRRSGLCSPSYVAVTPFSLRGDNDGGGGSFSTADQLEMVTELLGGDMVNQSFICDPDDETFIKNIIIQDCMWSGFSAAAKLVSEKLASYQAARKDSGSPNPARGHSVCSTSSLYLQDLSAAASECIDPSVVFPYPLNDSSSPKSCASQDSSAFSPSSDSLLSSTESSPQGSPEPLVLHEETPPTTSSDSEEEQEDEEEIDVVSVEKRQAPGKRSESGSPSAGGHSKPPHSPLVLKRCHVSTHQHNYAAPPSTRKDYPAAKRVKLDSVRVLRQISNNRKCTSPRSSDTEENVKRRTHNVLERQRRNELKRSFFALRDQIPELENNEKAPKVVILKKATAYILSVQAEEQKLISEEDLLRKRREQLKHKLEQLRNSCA
Nuclear receptor subfamily 1 group I member 2 (Homo sapiens), sequence (O75469 whole entry, looked up, the tested form may be a part): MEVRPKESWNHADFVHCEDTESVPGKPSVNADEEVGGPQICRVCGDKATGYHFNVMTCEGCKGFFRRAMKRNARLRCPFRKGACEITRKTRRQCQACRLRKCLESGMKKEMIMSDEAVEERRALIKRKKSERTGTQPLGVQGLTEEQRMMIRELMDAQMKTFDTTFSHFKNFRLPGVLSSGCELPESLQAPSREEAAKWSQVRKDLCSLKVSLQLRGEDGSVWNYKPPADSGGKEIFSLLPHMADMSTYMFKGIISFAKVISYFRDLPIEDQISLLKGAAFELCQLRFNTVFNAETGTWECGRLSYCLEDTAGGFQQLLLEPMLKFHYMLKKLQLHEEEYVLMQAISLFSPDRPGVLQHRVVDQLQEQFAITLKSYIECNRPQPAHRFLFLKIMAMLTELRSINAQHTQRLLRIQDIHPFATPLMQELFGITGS
Cellular tumor antigen p53 (Homo sapiens), sequence (P04637 whole entry, looked up): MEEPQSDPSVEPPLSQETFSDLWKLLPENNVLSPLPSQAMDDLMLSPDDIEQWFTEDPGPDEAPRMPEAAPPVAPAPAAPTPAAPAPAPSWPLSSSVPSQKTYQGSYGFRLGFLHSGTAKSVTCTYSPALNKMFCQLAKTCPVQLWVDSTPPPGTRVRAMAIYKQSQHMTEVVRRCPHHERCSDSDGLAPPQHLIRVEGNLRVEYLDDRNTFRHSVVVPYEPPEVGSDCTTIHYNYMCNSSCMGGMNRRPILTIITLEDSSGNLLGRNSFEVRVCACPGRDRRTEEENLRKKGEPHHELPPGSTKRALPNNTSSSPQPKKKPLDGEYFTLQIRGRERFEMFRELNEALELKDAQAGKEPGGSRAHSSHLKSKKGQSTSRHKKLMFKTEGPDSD
human Retinoic Acid Receptor gamma (RARg), RARG (gene 5916), sequence (P13631 whole entry, looked up, the tested form may be a part): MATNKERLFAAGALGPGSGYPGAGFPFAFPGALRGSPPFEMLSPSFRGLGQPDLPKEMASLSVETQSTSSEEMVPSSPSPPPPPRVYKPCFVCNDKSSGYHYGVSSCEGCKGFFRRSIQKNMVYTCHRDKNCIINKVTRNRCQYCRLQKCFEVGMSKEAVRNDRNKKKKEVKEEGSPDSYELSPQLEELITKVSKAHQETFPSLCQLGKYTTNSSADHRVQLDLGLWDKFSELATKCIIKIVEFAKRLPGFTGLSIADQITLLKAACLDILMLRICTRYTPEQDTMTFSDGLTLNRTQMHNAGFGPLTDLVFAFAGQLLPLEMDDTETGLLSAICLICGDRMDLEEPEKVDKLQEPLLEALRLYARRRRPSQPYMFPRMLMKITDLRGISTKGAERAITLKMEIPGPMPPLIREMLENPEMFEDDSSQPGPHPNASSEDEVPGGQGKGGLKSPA
human RAR-related Orphan Receptor gamma (RORg), RORC (gene 6097), sequence (P51449 whole entry, looked up, the tested form may be a part): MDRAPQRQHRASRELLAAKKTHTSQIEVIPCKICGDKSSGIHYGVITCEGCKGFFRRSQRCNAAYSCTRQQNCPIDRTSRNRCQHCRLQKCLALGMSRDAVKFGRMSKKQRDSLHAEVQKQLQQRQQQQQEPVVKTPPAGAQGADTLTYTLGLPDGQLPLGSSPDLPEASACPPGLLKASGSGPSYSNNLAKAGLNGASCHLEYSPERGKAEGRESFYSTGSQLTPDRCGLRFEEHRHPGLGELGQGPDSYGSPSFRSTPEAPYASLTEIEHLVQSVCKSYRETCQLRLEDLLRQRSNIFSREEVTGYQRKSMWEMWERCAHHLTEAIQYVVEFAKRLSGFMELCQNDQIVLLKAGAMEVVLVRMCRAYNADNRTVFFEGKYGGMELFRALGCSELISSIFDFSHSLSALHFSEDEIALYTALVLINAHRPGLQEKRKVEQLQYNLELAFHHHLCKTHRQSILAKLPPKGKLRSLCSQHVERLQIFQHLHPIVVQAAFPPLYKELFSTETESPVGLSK
Peroxisome proliferator-activated receptor gamma (Homo sapiens), sequence (P37231 whole entry, looked up, the tested form may be a part): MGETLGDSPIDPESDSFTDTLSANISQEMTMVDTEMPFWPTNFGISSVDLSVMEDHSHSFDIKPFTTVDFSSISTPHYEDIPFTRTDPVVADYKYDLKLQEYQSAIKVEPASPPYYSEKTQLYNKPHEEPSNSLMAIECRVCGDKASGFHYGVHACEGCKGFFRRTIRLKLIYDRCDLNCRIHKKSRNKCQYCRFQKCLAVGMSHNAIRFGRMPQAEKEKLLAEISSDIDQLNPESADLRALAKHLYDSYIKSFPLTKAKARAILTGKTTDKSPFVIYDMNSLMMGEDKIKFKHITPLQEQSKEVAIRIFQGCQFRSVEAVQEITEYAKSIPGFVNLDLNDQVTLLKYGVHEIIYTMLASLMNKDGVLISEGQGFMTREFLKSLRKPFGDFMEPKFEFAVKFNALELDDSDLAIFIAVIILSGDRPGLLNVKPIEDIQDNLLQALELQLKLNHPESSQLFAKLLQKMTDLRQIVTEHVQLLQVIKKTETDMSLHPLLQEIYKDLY
human Peroxisome Proliferator-activated Receptor delta (PPARd), PPARD (gene 5467), sequence (Q03181 whole entry, looked up, the tested form may be a part): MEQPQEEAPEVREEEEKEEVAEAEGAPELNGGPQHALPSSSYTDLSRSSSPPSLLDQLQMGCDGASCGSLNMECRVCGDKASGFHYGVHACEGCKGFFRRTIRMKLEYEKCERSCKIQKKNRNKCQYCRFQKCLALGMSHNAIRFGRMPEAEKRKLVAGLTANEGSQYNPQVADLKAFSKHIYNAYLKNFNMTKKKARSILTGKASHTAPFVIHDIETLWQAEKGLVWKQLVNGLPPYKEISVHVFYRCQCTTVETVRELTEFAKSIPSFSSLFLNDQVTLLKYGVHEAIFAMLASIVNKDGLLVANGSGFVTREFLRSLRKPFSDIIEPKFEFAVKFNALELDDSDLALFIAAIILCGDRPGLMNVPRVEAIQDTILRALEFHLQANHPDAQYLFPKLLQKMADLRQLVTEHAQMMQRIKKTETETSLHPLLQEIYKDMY

`CC(C)CC(C)(O)C#CC(C)(O)CC(C)C` (stereo not drawn): the result in experiment [1], in [2], in [3], in experiment [4], in experiment [5] and in [6] was inactive. Also, the result in experiment [7], in [8] and in experiment [10] was inactive. Also, the AC50 (usually the concentration giving half of the maximal activity seen) in [9] was 11.9 µM (active).
With `O=C(CCCCCCCCc1cccnc1)N1CCC(C=C(c2ccccc2)c2ccccc2)CC1`, the AC50 in experiment [1] is 8.5 µM (active); in experiment [3], 4.68 µM (active); in [4] it was 8.91 µM (active); in [5], 19.3 µM (active); in experiment [6], 8.68 µM (active); in experiment [7] it was 7.01 µM (active). Moreover, the results for the AC50 in experiment [11], in [8] and in experiment [9] were 14.3 µM (active), 5.66 µM (active) and 1.08 µM (active), respectively. In addition, the molecule was classed as inactive in experiment [2] and in [12].
As to `CC(C)(O)c1coc(S(=O)(=O)NC(=O)Nc2c3c(cc4c2CCC4)CCC3)c1`, the molecule was called inactive in experiment [1], in [2], in [3], in experiment [4], in experiment [5] and in experiment [6]. Moreover, the result in experiment [7], in experiment [8], in [10], in [14] and in experiment [15] was inactive. The AC50 in experiment [13] was 44.9 µM (active); in experiment [9] it was 19.3 µM (active).
Take `O=C(NS(=O)(=O)/C=C/c1ccccc1)c1ccc(F)cc1Cl`: the result in [1], in experiment [2], in [3], in experiment [4], in experiment [5] and in experiment [6] was inactive. The result in experiment [7], in experiment [16], in experiment [17] and in experiment [14] was inactive. For the same molecule, the half-maximal activity concentration (AC50) is 6.4 µM (active) in experiment [8] and 16.2 µM (active) in experiment [9].
In the case of `Nc1nc2ncc(CNc3ccc(C(=O)N[C@@H](CCC(=O)O)C(=O)O)cc3)nc2c(=O)[nH]1`, the call in experiment [1], in experiment [2], in experiment [3], in experiment [4], in experiment [5] and in [6] was inactive. The outcome in experiment [7], in experiment [16], in experiment [17], in experiment [8], in experiment [14] and in experiment [15] was inactive.
